Test results published in paper PMC3404119, “Topology and Dynamics of the Zebrafish Segmentation Clock Core Circuit”.

Key:
[1] = target: T1, Her1-GFP homodimer (zebrafish (Danio rerio), UniProt Q90463 1-328); test: MITOMI; PPARgamma-mCherry co-present (non-interacting control); TnT SP6 wheat germ expression extract on MITOMI chip, 3 h at room temperature; salt and pH not stated; PBS used for washing; high values mean tight binding; details: protein: ivt; tags: C-terminal GFP; chain copies: 2; label: Cy5; dsDNA, one strand shown
T1 sequence: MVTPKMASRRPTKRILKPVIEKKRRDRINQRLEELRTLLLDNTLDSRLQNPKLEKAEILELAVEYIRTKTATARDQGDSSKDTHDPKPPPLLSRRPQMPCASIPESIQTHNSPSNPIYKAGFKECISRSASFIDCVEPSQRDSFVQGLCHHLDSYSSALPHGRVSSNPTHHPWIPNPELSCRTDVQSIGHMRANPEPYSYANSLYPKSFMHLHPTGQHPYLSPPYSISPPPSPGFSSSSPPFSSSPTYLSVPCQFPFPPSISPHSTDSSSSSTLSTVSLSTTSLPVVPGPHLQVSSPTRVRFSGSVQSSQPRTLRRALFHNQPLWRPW

[2] = target: T2, Her7 (coupled to chip, Fig 2D);Hes6-mCherry (zebrafish (Danio rerio);zebrafish …, UniProt Q9I9K1;Q6P0J1 1-206;1-226, |); test: MITOMI; Her7:Hes6 heterodimer, Her7 coupled to chip and Hes6-mCherry in solution; TnT SP6 wheat germ expression extract on MITOMI chip, 3 h at room temperature; salt and pH not stated; PBS used for washing; high values mean tight binding; details: protein: ivt;ivt; copies: 1;1; label: Cy5; dsDNA, one strand shown
T2 sequence 1: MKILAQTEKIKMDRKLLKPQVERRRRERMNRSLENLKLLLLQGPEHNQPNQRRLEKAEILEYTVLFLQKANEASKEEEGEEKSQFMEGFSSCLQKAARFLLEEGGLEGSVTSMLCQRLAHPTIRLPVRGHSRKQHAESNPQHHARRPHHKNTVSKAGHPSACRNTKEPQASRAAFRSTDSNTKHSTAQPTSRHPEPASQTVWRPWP
T2 sequence 2: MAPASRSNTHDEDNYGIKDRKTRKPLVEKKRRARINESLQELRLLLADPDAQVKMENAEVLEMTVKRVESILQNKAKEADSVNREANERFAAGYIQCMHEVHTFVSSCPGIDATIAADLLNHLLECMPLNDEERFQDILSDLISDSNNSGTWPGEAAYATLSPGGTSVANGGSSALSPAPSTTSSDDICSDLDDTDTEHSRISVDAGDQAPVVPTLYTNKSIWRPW

Row | Sequence | binding signal [1] | binding signal [2]
1 | ATCCACGTGTCC | 0.303 ± 0.0145 relative affinity (strongest site = 1) | 0.256 ± 0.00386 relative affinity (strongest site = 1)
2 | TGTCGCGTGCCA | 0.597 ± 0.0246 relative affinity (strongest site = 1) | 0.531 ± 0.00964 relative affinity (strongest site = 1)
3 | CTCCACGTGCCC | 0.269 ± 0.00665 relative affinity (strongest site = 1) | 0.297 ± 0.00926 relative affinity (strongest site = 1)
4 | CATCACGTGAAA | 0.018 ± 0.00636 relative affinity (strongest site = 1) | 0.0344 ± 0.00348 relative affinity (strongest site = 1)
5 | GGGCGCGTGCCG | 0.576 ± 0.0101 relative affinity (strongest site = 1) | 0.748 ± 0.021 relative affinity (strongest site = 1)
6 | CAACACGGGGTG | 0.026 ± 0.00978 relative affinity (strongest site = 1) | 0.0311 ± 0.0032 relative affinity (strongest site = 1)
7 | GTACACGTGGCG | 0.237 ± 0.00793 relative affinity (strongest site = 1) | 0.275 ± 0.00281 relative affinity (strongest site = 1)
8 | TTCCACGAGAAA | 0.0129 ± 0.000672 relative affinity (strongest site = 1) | 0.0286 ± 0.00127 relative affinity (strongest site = 1)
9 | GGTCGCGTGTGC | 0.181 ± 0.0115 relative affinity (strongest site = 1) | 0.182 ± 0.00317 relative affinity (strongest site = 1)
10 | TCACACCTGTGCAG | – | 0.02 ± 0.00133 relative affinity (strongest site = 1)
11 | GCCCACGCGCCG | 0.119 ± 0.00729 relative affinity (strongest site = 1) | 0.168 ± 0.00251 relative affinity (strongest site = 1)
12 | AAACACGAGCCA | 0.0562 ± 0.00247 relative affinity (strongest site = 1) | 0.208 ± 0.00306 relative affinity (strongest site = 1)
13 | AGGCGCGTGGTG | 0.077 ± 0.00506 relative affinity (strongest site = 1) | 0.157 ± 0.00403 relative affinity (strongest site = 1)
14 | GTTCACGTGTGC | 0.0341 ± 0.00138 relative affinity (strongest site = 1) | 0.102 ± 0.00486 relative affinity (strongest site = 1)
15 | TATCTCGTGCTG | 0.029 ± 0.0011 relative affinity (strongest site = 1) | 0.0758 ± 0.00824 relative affinity (strongest site = 1)
16 | TGGCACGTGTCC | 1 ± 0.0321 relative affinity (strongest site = 1) | 1 ± 0.0512 relative affinity (strongest site = 1)
17 | GCCCACGGGCCC | 0.144 ± 0.0313 relative affinity (strongest site = 1) | 0.0279 ± 0.00171 relative affinity (strongest site = 1)
18 | CGACACGCGGTG | 0.0408 ± 0.00225 relative affinity (strongest site = 1) | 0.0849 ± 0.00174 relative affinity (strongest site = 1)
19 | GGGCACGTGCGC | 0.406 ± 0.00899 relative affinity (strongest site = 1) | 0.542 ± 0.0166 relative affinity (strongest site = 1)
20 | GTTCTCGTGTTT | 0.0171 ± 0.0014 relative affinity (strongest site = 1) | 0.0265 ± 0.0016 relative affinity (strongest site = 1)
21 | CAGCACGTGTCT | 0.456 ± 0.0098 relative affinity (strongest site = 1) | 0.679 ± 0.014 relative affinity (strongest site = 1)
22 | CAGCGCGTGTGC | 0.057 ± 0.0015 relative affinity (strongest site = 1) | 0.179 ± 0.00225 relative affinity (strongest site = 1)
